Assay [1] in a line: antimalarial activity against Dd2 strain (AID 2302;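 active means growth inhibition above 50% at the single 2 µM test dose, taken to imply half-maximal potency below 2 µM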;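 further: 0% = DMSO untreated growth and 100% = chloroquine plus artemisinin killed control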). The note with it: P. falciparum Dd2 in RBCs, LDH growth readout, 72 h; at 2 µM; hits give high values.
The nature of assay [2]: HepG2 cytotoxicity, primary screen, cytotoxicity control for P. falciparum antimalarial project, cell-based, ATP luminescence (AID 2303;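 active means inhibition above 50%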;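 further: 0% = DMSO wells and 100% = digitonin-killed cells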). Conditions: HepG2 viability, 24-48 h, at 10 µM, hits give high values.
Assay [3] concerns the target L-lactate dehydrogenase (Plasmodium falciparum (isolate CDC / Honduras)) (UniProt Q27743). The experiment in a line: PfLDH activity inhibition – cell lysate, 3D7 strain, counter-screen for P. falciparum growth inhibition project (AID 2304).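 Further: 0% = vehicle and 100% = reference inhibitor.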 Conditions: P. falciparum 3D7 crude extract, LDH APAD/NBT absorbance; at 2 µM; hits give high values. A general note: A counterscreen serves to expose hits that act by an unwanted route or on another target.

Assay [4] in a line: inhibition of 3D7 malaria parasite growth – strain 3D7 (AID 2306).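 Further: 0% = DMSO wells and 100% = chloroquine plus artemisinin control wells.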 Conditions: P. falciparum 3D7 erythrocytic growth, LDH absorbance, 72 h; at 2 µM; hits give high values.
The target of assay [5] is Calcium-dependent protein kinase 1 (Plasmodium falciparum (isolate 3D7)) (UniProt P62344). The experiment in a line: PfCDPK1 kinase inhibitors, biochemical, TCAMS library (AID 1159585; cut-off not given, nearly all actives have IC50 up to about 0.98 µM;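 further: inhibitors leave more ATP so luminescence rises with inhibition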). The note with it: recombinant PfCDPK1, Kinase-Glo ATP depletion luminescence. On the technique in general: Kinase-Glo reads ATP consumption through a luciferase reaction.
Sequence of Calcium-dependent protein kinase 1 (Plasmodium falciparum (isolate 3D7)) (P62344 whole entry, looked up): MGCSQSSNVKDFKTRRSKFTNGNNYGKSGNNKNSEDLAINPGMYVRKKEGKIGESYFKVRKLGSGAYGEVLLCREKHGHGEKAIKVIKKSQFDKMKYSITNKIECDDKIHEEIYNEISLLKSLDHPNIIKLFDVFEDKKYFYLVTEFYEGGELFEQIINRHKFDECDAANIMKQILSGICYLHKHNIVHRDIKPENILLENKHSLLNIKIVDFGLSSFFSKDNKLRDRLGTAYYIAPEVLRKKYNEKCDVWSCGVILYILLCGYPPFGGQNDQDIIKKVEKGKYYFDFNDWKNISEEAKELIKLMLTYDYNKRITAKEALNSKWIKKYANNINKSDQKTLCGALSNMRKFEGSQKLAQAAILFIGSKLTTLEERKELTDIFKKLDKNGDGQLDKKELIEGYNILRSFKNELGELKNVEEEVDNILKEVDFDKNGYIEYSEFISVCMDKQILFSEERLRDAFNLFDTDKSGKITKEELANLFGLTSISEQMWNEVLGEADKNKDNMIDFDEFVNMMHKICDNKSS
In assay [6] the target is Plasmodium falciparum protein kinase 6 (PK6, PF3D7_1337100) (UniProt Q8IDW1). The experiment in a line: PfPK6 kinase inhibitors, biochemical, TCAMS library (AID 1159586). Conditions: recombinant PfPK6, Kinase-Glo ATP depletion luminescence.
Sequence of Plasmodium falciparum protein kinase 6 (PK6, PF3D7_1337100) (Q8IDW1 1-305): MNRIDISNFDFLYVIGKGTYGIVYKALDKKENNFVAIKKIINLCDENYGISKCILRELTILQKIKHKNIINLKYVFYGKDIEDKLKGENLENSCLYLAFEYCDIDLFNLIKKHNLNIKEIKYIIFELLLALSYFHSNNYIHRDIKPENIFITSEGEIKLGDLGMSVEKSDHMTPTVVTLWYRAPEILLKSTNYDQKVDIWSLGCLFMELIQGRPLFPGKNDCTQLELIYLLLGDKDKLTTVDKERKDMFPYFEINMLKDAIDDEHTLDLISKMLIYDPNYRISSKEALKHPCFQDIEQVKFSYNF
Assay [7] deals with Protein kinase 7 (PK7), Plasmodium falciparum 3D7 (PF3D7_0213400) (UniProt Q7YTF7). Put plainly: inhibition of Plasmodium PK7 catalytic activity – biochemical, TCAMS antimalarial set, Kinase-Glo luminescence (AID 1159587). The note with it: recombinant PfPK7, Kinase-Glo ATP depletion luminescence.
Sequence of Protein kinase 7 (PK7), Plasmodium falciparum 3D7 (PF3D7_0213400) (Q7YTF7 1-343): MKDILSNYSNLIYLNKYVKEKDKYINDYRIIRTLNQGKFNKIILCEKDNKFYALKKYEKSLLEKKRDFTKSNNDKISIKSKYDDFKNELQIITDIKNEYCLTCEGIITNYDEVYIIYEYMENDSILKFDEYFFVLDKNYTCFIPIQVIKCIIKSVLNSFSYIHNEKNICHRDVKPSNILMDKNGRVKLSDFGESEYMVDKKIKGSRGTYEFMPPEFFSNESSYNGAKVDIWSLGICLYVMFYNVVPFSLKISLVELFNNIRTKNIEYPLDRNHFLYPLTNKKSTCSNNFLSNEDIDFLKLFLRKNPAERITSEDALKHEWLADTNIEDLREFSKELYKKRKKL
The target of assay [8] is Calcium-dependent protein kinase 4 (Plasmodium falciparum (isolate 3D7)) (UniProt Q8IBS5). Put plainly: PfCDPK4 kinase inhibitors, biochemical, TCAMS library (AID 1159588; cut-off not given, nearly all actives have IC50 up to about 0.91 µM). The note with it: recombinant PfCDPK4, Kinase-Glo ATP depletion luminescence.
Sequence of Calcium-dependent protein kinase 4 (Plasmodium falciparum (isolate 3D7)) (Q8IBS5 whole entry, looked up): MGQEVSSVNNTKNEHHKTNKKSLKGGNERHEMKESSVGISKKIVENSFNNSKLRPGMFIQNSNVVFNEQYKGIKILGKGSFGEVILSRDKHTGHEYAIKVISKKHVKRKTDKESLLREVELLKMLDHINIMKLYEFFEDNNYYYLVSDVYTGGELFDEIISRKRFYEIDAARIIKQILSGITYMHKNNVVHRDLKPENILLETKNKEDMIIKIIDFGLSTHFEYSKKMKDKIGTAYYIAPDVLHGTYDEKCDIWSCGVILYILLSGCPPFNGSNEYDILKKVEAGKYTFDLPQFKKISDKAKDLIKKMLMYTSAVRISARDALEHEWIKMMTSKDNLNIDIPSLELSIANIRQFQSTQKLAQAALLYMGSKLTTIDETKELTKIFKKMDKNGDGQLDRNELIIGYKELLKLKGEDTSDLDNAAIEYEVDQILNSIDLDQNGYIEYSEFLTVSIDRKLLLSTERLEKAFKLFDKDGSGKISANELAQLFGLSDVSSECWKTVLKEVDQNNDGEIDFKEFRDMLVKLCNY

Data on 17 compounds can be found in PubChem BioAssay.

Unmarked numbers belong to inactive results. For some of these results: Results with a measured potency or affinity are listed apart. Calls of active or inactive are those of the source. Unless noted, how the calls were made is not given here.

Sequence of L-lactate dehydrogenase (Plasmodium falciparum (isolate CDC / Honduras)) (Q27743 whole entry, looked up): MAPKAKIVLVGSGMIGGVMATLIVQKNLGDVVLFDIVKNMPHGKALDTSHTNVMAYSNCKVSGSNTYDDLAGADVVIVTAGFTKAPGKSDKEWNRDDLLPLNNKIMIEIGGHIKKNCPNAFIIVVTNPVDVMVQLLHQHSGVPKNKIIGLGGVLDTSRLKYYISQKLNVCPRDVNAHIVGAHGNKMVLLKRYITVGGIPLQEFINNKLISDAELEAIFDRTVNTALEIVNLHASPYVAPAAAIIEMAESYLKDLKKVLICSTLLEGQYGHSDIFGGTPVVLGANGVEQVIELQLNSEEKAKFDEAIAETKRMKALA

Broadly, the inhibition is the drop in the measured response relative to a control, in per cent. Turning to `O=C(c1cc(C(=O)Nc2ccccc2F)c(=O)n(-c2ccccc2F)c1)c1cc(Cl)ccc1O`, the growth inhibition in assay [1] was 80% (active); in assay [4], 98% (active). The inhibition in assay [2] is 2%; in assay [3], 5%. In addition, the result in assay [5], in assay [6], in assay [7] and in assay [8] was inactive.

`COc1ccc(C=NNc2cc(C)nc3c(C)cccc23)c2ccccc12`: the growth inhibition in assay [1] was 98% (active); in assay [4], 102% (active). Besides, the inhibition is 3% in assay [2] and 0% in assay [3]. For the same compound, the outcome in assay [5], in assay [6], in assay [7] and in assay [8] was inactive.

For `CC(=O)Nc1ncc(C(=O)Nc2cccc(-c3ccc(-c4nc5ccc(C(F)(F)F)cc5[nH]4)s3)c2)s1`, the growth inhibition is 99% (active) in assay [1] and 101% (active) in assay [4]. For the same compound, the inhibition in assay [2] was 90% (active); in assay [3] it was 5%. The result in assay [5], in assay [6], in assay [7] and in assay [8] was inactive.

Regarding `N#Cc1cccc(-c2nc(NCc3cccc(C(F)(F)F)c3)nn2-c2cccc(C(F)(F)F)c2)c1`, the growth inhibition in assay [1] is 88% (active); in assay [4], 94% (active). The inhibition is 12% in assay [2] and 3% in assay [3]. Moreover, the outcome in assay [5], in assay [6], in assay [7] and in assay [8] was inactive.

With `COc1ccc2nccc([C@@H](O)CN3CCC(NC(=O)c4ccc(Cl)c([N+](=O)[O-])c4)CC3)c2c1`, the growth inhibition is 43% in assay [1] and 88% (active) in assay [4]. Besides, the inhibition in assay [2] was 14%; in assay [3], -1%. Besides, the result in assay [5], in assay [6], in assay [7] and in assay [8] was inactive.

`CCCCc1ccc(C(=O)Nc2ccc3nc(N4CCN(CC)CC4)cc(C)c3c2)cc1`: the growth inhibition was 13% in assay [1] and 91% (active) in assay [4]. For the same compound, the inhibition is 32% in assay [2] and 4% in assay [3]. Moreover, the outcome in assay [5], in assay [6], in assay [7] and in assay [8] was inactive.

For the compound `CO/C(=C\C=C\c1cc2cc(Cl)c(Cl)cc2[nH]1)C(=O)NCCCN1CCC(c2ccccc2)CC1`, the figures for the growth inhibition in assay [1] and in assay [4] were 92% (active) and 100% (active), respectively. Further, the results for the inhibition in assay [2] and in assay [3] were 33% and -1%, respectively. Also, the outcome in assay [5], in assay [6], in assay [7] and in assay [8] was inactive.

`CCN1CCN(C(=O)NC(C(=O)N2CCCC(COc3ccc(Cc4ccccc4)cc3)C2)c2cccs2)C(=O)C1=O` (stereo unspecified): the growth inhibition in assay [1] is 87% (active); in assay [4] it was 95% (active). For the same compound, the inhibition in assay [2] is 12%; in assay [3], -6%. Moreover, the outcome in assay [5], in assay [6], in assay [7] and in assay [8] was inactive.

For the compound `O=C(Nc1ccc(C(=O)N2CCN(CCN3CCN(c4cccc(C(F)(F)F)c4)CC3)CC2)cc1)c1ccc(OC(F)(F)F)cc1`, the growth inhibition in assay [1] was 25%; in assay [4], 95% (active). For the same compound, the results for the inhibition in assay [2] and in assay [3] were 38% and 7%, respectively. For the same compound, the outcome in assay [5], in assay [6], in assay [7] and in assay [8] was inactive.

As for `O=C(N1CCN(c2cccc(C(F)(F)F)c2)CC1)C(Cl)(Cl)Cl`, the growth inhibition in assay [1] is 35%; in assay [4], 89% (active). Moreover, the inhibition was -8% in assay [2] and 2% in assay [3]. Besides, the result in assay [5], in assay [6], in assay [7] and in assay [8] was inactive.

Turning to `Cc1cc(C2CCN(CCCCNC(=O)c3ccc(-c4ccc(C(F)(F)F)cc4)cc3)CC2)c(C)cc1OCC#N`, the growth inhibition in assay [1] is 58% (active); in assay [4], 100% (active). Also, the inhibition in assay [2] was 40%; in assay [3], 3%. In addition, the outcome in assay [5], in assay [6], in assay [7] and in assay [8] was inactive.

In the case of `CCCCCCNC(=O)C1Cc2c([nH]c3cc(Cl)ccc23)C2(CCN(CCC)CC2)N1` (stereo unspecified), the growth inhibition in assay [1] is 18%; in assay [4] it was 92% (active). Besides, the inhibition in assay [2] is 8%; in assay [3], 0%. Further, the outcome in assay [5], in assay [6], in assay [7] and in assay [8] was inactive.

With `OCCNc1nc(Nc2ccc(F)cc2)nc2ccccc12`, the growth inhibition in assay [1] is 73% (active); in assay [4], 94% (active). The inhibition in assay [2] is 10%; in assay [3], 3%. Moreover, the outcome in assay [5], in assay [6], in assay [7] and in assay [8] was inactive.

Consider `CC(C)(CNC(=O)[C@@H]1CCCN(CCOc2ccc(Cl)cc2)C1)c1nc(-c2ccc(Cl)c(O)c2)c(-c2ccncc2)[nH]1`, for which the growth inhibition in assay [1] is 57% (active); in assay [4] it was 92% (active). Moreover, the results for the inhibition in assay [2] and in assay [3] were 58% (active) and -7%, respectively. The result in assay [5], in assay [6], in assay [7] and in assay [8] was inactive.

Consider `NC1CCCN(Cc2ccc(-c3ccc(-c4nc5ccc(F)cc5[nH]4)s3)cc2)C1` (stereo unspecified), for which the growth inhibition in assay [1] is 98% (active); in assay [4], 100% (active). Further, the inhibition in assay [2] was 40%; in assay [3] it was 1%. In addition, the outcome in assay [5], in assay [6], in assay [7] and in assay [8] was inactive.

For `COc1ccc2nccc([C@@H](O)CN3CCC(NCc4cc5cc([N+](=O)[O-])ccc5[nH]4)CC3)c2c1`, the figures for the growth inhibition in assay [1] and in assay [4] were 57% (active) and 99% (active), respectively. Besides, the inhibition in assay [2] was 29%; in assay [3] it was 4%. Also, the outcome in assay [5], in assay [6], in assay [7] and in assay [8] was inactive.

On to `Cc1nnc2c(NC(=O)/C=C/c3ccc(OC(F)(F)F)cc3)cc3cc(Cl)ccc3n12`, for which the growth inhibition is 99% (active) in assay [1] and 94% (active) in assay [4]. The inhibition in assay [2] was 19%; in assay [3] it was 4%. For the same compound, the outcome in assay [5], in assay [6], in assay [7] and in assay [8] was inactive.
